Source: PubChem (several laboratories)
CF NFkB inh: inhibitors of cystic fibrosis induced NF-kB; KKLEB NF-kB-GFP reporter, PAF-induced, GFP fluorescence overnight; AID 588850; inhibition, % at 5 µM; hit rate 0.86% among 360,000;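 active = at least 50% inhibition at 5 µM, scaled per plate between neutral and stimulator controls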;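 also: PAF is a Pseudomonas aeruginosa culture filtrate used as stimulus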
Peg3 prom inh-1: inhibitors of Peg3 promoter; HeLa PEG-Prom luciferase reporter, luminescence, overnight; inhibition, % at 20 µM; hit rate 1.7% among 360,000; AID 588405;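 active = inhibition of at least 50% at 20 µM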
HIF-2a inh: blocks HIF-2a reporter activity; hit rate 0.72% among 360,000; inhibition, % at 18.8 µM; 786-0 RCC cells HIF-2a reporter, luciferase luminescence, overnight;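 active = inhibition of the luminescence signal of 40% or more relative to plate controls, in a single-dose primary screen at 18.75 µM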
Shn3 inh set2: Schnurri-3 reporter inhibition in Clone20 osteoblasts | Clone20 osteoblast Shn3 3'UTR firefly luciferase, 24 h | inhibition, % at 12.5 µM | hit rate 0.52% among 360,000;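 active = mean inhibition of at least 75% with every replicate also reaching 75%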
KKLEB cytotox: CF airway cell cytotoxicity counter-screen. KKLEB CF airway cells viability, ATPlite luminescence, overnight; hits give low values; cells stimulated with P. aeruginosa culture filtrate. activity change (cytotoxicity), % at 5 µM. hit rate 0.36% among 360,000. AID 602141;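 active = corrected activity change at or below -50% at 5 µM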
Peg3 prom inh-2: confirmation of Peg3 promoter inhibitors; HeLa PEG-Prom luciferase reporter, luminescence, overnight; hit rate 84% among 1,300; AID 602417; inhibition, % at 20 µM; shares compounds with Peg3 prom inh-1;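 active = at 20 µM dose, 40% or more inhibition averaged across four replicates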
CF NFkB conf: CF NF-kB inhibition confirmation, single concentration; shares compounds with CF NFkB inh; KKLEB CF airway cells, PAF-induced NF-kB-GFP fluorescence, overnight; inhibition, % at 5 µM; hit rate 64% among 1,300; AID 602472; in the data active = inhibition above about 40%;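 also: stimulus PAF is a Pseudomonas aeruginosa filtrate and not platelet activating factor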
Mdm2 MdmX conf: confirmation of inhibitors of human Mdm2/MdmX interaction, set 2. hit rate 99% among 740. SaOS-2 split-luciferase Mdm2/MdmX complementation, luminescence. AID 504601. shares compounds with HIF-2a inh. inhibition, % at 8 µM;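 active = mean inhibition of the luminescence signal across two replicates at or above 26 percent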
Target sequence (O15151 whole entry, looked up): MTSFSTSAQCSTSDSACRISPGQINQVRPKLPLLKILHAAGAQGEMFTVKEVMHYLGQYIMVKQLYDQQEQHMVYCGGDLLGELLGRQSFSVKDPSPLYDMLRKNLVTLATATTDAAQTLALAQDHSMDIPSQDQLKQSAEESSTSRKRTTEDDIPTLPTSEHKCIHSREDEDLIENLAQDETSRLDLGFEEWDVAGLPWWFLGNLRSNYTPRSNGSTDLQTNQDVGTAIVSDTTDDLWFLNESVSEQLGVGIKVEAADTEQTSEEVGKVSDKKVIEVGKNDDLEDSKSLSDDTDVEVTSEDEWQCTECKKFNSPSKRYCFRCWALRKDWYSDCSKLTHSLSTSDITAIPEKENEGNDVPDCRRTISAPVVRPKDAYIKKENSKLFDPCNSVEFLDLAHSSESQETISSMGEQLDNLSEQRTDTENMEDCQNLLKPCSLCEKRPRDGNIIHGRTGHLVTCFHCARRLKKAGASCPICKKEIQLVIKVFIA
Target sequence (Q00987 whole entry, looked up): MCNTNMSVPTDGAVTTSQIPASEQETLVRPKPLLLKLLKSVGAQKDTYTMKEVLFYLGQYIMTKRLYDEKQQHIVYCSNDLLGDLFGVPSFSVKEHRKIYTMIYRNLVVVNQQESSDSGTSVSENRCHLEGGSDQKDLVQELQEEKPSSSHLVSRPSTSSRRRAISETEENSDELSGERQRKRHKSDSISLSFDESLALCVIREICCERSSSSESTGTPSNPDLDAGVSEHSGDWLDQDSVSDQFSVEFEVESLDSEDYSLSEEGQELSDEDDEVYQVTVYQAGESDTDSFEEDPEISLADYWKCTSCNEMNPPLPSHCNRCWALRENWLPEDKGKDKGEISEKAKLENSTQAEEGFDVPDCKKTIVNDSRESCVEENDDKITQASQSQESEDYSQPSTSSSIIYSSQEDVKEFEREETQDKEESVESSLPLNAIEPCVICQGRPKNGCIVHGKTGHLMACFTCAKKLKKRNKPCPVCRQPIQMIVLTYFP
HIF-2a inh conf: confirmation of HIF-2a inhibitors; shares compounds with HIF-2a inh; 786-0 RCC cells, HIF-2a luciferase reporter luminescence, overnight; inhibition, % at 18.8 µM; hit rate 56% among 1,800; AID 651580;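 active = mean inhibition across four replicates of at least 40 percent at the single tested concentration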
HIF-1a counter: inhibits HIF-1a reporter, a counter-screen for HIF-2a inhibitors; shares compounds with HIF-2a inh; MiaPaCa-2 HIF-1a luciferase reporter, desferoxamine, overnight; inhibition, % at 18.8 µM; hit rate 72% among 1,800;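 active = mean inhibition of the reporter signal across four replicates at the single tested dose of 50% or more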
Of the large screens only hits and unclear results are named; the others gave an inactive call (follow-up assays come after a bar, where shown). Compounds with a hit are over-represented: about 2.6% of the library has one in this group of screens.

CCOC(=O)[C@]12CCCC=C1N(Cc1cccc3ccccc13)C(=O)[C@H](CC(=O)NCc1cccs1)C2	none (no result: CF NFkB inh, Peg3 prom inh-1, Shn3 inh set2, KKLEB cytotox)
CN1CCN(CCOC2Cc3ccccc3Sc3ccc(Cl)cc32)CC1 (stereo unspecified)	none
COc1ccc(Cl)cc1NS(=O)(=O)c1cn(C)nc1C	none
CNC(=O)COC(=O)c1ccccc1C(=O)c1ccc(Cl)c([N+](=O)[O-])c1	CF NFkB inh 90, Peg3 prom inh-1 100, HIF-2a inh 71 | Peg3 prom inh-2 99 | CF NFkB conf 112 | HIF-2a inh conf inactive | HIF-1a counter 104
Cc1nn(Cc2ccccc2)c(Cl)c1C(=O)OC(C)C#N (stereo unspecified)	none
Cc1ccc2nc(NC(=O)c3ccco3)sc2c1	Peg3 prom inh-1 68.9, HIF-2a inh 47.9 | Peg3 prom inh-2 inactive | HIF-2a inh conf 71.0 | HIF-1a counter 67.8
Cc1nc(Sc2nnnn2C)c2c3c(sc2n1)CCC3	CF NFkB inh 51.8, Peg3 prom inh-1 55.3, HIF-2a inh 55.5 | Peg3 prom inh-2 inactive | CF NFkB conf inactive | HIF-2a inh conf inactive | HIF-1a counter inactive
COc1ccc(COc2cccc3ccc(C)nc23)cc1F	none
COc1ccc(C2=NOC(C(=O)Nc3cccnc3)C2)cc1OC (stereo unspecified)	none
O=C(Nc1ccccn1)c1cc2ccccc2o1	Peg3 prom inh-1 51.4, HIF-2a inh 44.9 | Peg3 prom inh-2 45.0 | HIF-2a inh conf 70.5 | HIF-1a counter 60.7
CCC[C@@H](CN1CCC[C@H]1CN1C(N)=NC[C@@H]1Cc1ccccc1)N1C[C@@H](Cc2ccccc2)N(CCCC2CCCC2)C1=N	none
CCCn1c(CCNc2nc(-c3ccc(Cl)c([N+](=O)[O-])c3)cs2)nc2cc(Cl)c(Cl)cc21	none
CCc1nc(Sc2nnnn2-c2ccccc2)c2c3c(sc2n1)CCCC3	CF NFkB inh 59, Peg3 prom inh-1 60 | Peg3 prom inh-2 61 | CF NFkB conf inactive
C/C(=N\NC(=O)c1nnn(-c2nonc2N)c1-c1ccccc1)c1ccccc1O	Peg3 prom inh-1 73 | Peg3 prom inh-2 67 | Mdm2 MdmX conf 84
CCCCCc1cc(=O)oc2c(C(CCN3CCN(c4ccccc4)CC3)c3ccc4c(c3)OCO4)c(OC)cc(OC)c12 (stereo unspecified)	none
Fc1ccc(-c2nnc(NC3=NCCCCC3)o2)cc1	Peg3 prom inh-1 82, HIF-2a inh 67 | Peg3 prom inh-2 57 | HIF-2a inh conf 75 | HIF-1a counter 66
O=C(O)c1ccc2nc(-c3ccccc3)sc2c1	Peg3 prom inh-1 86.8, HIF-2a inh 78.5 | Peg3 prom inh-2 45.9 | HIF-2a inh conf 61.6 | HIF-1a counter inactive
CC(C)(C)c1ccc(Cn2c(=O)cnc3ccccc32)cc1	Peg3 prom inh-1 86, HIF-2a inh 62 | Peg3 prom inh-2 77 | HIF-2a inh conf 66 | HIF-1a counter 86
CCC1=C(CC2NCCc3ccccc32)CC2c3cc(OC)c(OC)cc3CCN2C1 (stereo unspecified)	CF NFkB inh 63, Peg3 prom inh-1 61, HIF-2a inh 41 | Peg3 prom inh-2 80 | CF NFkB conf 72 | HIF-2a inh conf inactive | HIF-1a counter 104
O=C(CCl)N1N=C(c2ccco2)CC1c1cccs1 (stereo unspecified)	CF NFkB inh 58, Peg3 prom inh-1 90, HIF-2a inh 40 | Peg3 prom inh-2 78 | CF NFkB conf inactive | HIF-2a inh conf inactive | HIF-1a counter 73
O=C(CSc1nnc(-c2ccncc2)o1)Nc1cc(F)ccc1F	none
COC(=O)COc1ccc(C(=O)Cn2c(NCCCO)nc3ccccc32)cc1	none
CCCS(=O)(=O)c1cnc(C2COc3ccccc3O2)nc1N (stereo unspecified)	Peg3 prom inh-1 88, HIF-2a inh 81 | Peg3 prom inh-2 77 | HIF-2a inh conf 89 | HIF-1a counter 90
Cc1ccc(C)c(NCC(O)c2ccccc2)c1 (stereo unspecified)	none
Cc1ccc(NS(=O)(=O)c2cc3c4c(cccc4c2)C(=O)NC3=O)cc1C	Peg3 prom inh-1 57, HIF-2a inh 54 | Peg3 prom inh-2 60 | HIF-2a inh conf inactive | HIF-1a counter 102
CS(=O)(=O)Nc1cccc(NC(=O)C2Cc3c(-c4ccccc4)ccnc3O2)c1 (stereo unspecified)	Peg3 prom inh-1 51, HIF-2a inh 47 | Peg3 prom inh-2 57 | HIF-2a inh conf inactive | HIF-1a counter 85
CCn1c(/C=C/c2ccc(O)c(O)c2)nc2ccccc2c1=O	none
COc1ccc(Nc2nc(-c3ccccc3)nc3ccccc23)cc1S(=O)(=O)N1CCOCC1	CF NFkB inh 89, Peg3 prom inh-1 62 (no result: Shn3 inh set2) | Peg3 prom inh-2 59 | CF NFkB conf 75
C[C@H](O)[C@@H]1CN2CCc3c([nH]c4ccccc34)[C@@H]2C[C@@H]1N(C)C(=O)Nc1cccc2ccccc12	none
CCOC(=O)c1c(NC(C)=O)sc2c(OCC(O)CN(CC)CC)c(Br)ccc12 (stereo unspecified)	Peg3 prom inh-1 85.6, HIF-2a inh 77.9 | Peg3 prom inh-2 97.8 | HIF-2a inh conf inactive | HIF-1a counter 105.6
CCN1CCN(C(=O)c2cnn3c(C(F)F)cc(-c4ccc(C)cc4)nc23)CC1	none
O=C1CSC(=S)N1Cc1cccnc1	Peg3 prom inh-1 96, HIF-2a inh 47 | Peg3 prom inh-2 50 | Mdm2 MdmX conf 101
Cc1cccc(/C=N/Nc2ccc3ccccc3n2)c1	Peg3 prom inh-1 67, HIF-2a inh 52 | Peg3 prom inh-2 70 | HIF-2a inh conf 88 | HIF-1a counter 90
O=C(CCCOc1ccc(Cl)cc1Cl)N/N=C/c1ccccc1	none
O=C(O)c1cccc(N/N=C/c2cccs2)c1	Peg3 prom inh-1 82.8, HIF-2a inh 82.0 | Peg3 prom inh-2 68.1 | HIF-2a inh conf 85.8 | HIF-1a counter inactive
O=C(CCCSc1nnnn1-c1cccc2ccccc12)c1ccc(F)cc1	none
O=C(NCc1ccncc1)c1ccc(NS(=O)(=O)c2ccc(F)cc2)cc1	none
CC(=O)Nc1nc2c(s1)CCc1ccccc1-2	none
CCCc1nc2oc3c(NCC4CCCO4)ncnc3c2c2c1COC(C)(C)C2 (stereo unspecified)	none
O=C(C(=C1NCCN1)n1cncn1)c1ccccc1	none
C[C@@H](C(=O)Nc1ccc2c(c1)OCCO2)n1c(=O)[nH]c2ccccc2c1=O	Peg3 prom inh-1 50, HIF-2a inh 42 | Peg3 prom inh-2 51 | HIF-2a inh conf 45 | HIF-1a counter 78
Cn1c(CCN2CCCCC2)nc2cc(NC(=O)COc3ccc(Cl)cc3)ccc21	none
